Most compounds without a hit are left out; they make up all but 2.8% or so of the library.
pPAFAH FP inh = inhibitors of human plasma PAF acetylhydrolase (pPAFAH) | Q13093 | AID 463082 | 330,000 tested, 1.5% active | inhibition, % at 3.39 µM | recombinant pPAFAH, FP-rhodamine probe fluorescence polarization;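 active = inhibition above the mean inhibition across the screen plus 3 SD, cut at about 25% in these data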;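 also: inhibitors block binding of the rhodamine activity-based probe so polarization drops; 0% = enzyme with DMSO and 100% = wells lacking pPAFAH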
Target sequence (Q13093 whole entry, looked up): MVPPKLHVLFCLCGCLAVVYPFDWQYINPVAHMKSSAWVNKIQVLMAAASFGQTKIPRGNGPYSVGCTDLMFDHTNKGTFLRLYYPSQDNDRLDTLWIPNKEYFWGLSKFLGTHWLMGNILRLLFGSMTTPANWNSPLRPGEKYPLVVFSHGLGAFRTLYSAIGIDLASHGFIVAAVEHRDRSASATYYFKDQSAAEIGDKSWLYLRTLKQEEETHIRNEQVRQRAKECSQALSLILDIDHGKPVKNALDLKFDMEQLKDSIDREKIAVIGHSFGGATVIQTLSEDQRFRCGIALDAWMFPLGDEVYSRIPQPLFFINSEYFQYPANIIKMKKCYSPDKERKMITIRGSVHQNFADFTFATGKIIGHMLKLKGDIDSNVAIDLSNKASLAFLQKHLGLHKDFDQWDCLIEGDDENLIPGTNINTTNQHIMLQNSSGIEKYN
PME-1 primary = PME-1 (human) inhibition; Q9Y570; AID 2130; recombinant PME-1, FP-Rh probe fluorescence polarization; 320,000 tested, 0.53% active; inhibition, % at 5.9 µM;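 active = inhibition above the campaign mean of all compounds plus 3 SD, cut at about 26% in these data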;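 also: competitive labeling of PME-1 active site by serine hydrolase directed probe; 0% = PME-1 with DMSO and 100% = wells lacking PME-1 enzyme; inhibitors block probe labeling so polarization falls and inhibition rises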
PAFAH2 inh = inhibitors of human PAFAH2; inhibition, % at 3.39 µM; Q99487; recombinant PAFAH2, FP-rhodamine activity probe, fluorescence polarization; 340,000 tested, 0.99% active;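 active = inhibition above the mean over all tested compounds plus 3 SD, cut at about 30% in these data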;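 also: inhibitors block probe labeling of enzyme so polarization drops; 0% = enzyme with DMSO and 100% = wells lacking PAFAH2 protein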
Fam108B inh = blocks mouse Fam108B hydrolase in RBBP9 counter-screen; recombinant Fam108B, FP-Rh probe fluorescence polarization; inhibition, % at 9.51 µM; 300,000 tested, 0.33% active; AID 1947;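 active = inhibition above the screen mean inhibition plus 3 SD, computed separately per campaign, cut at about 18% in these data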;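 also: inhibitors lower polarization as less probe binds the enzyme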
PAFAH1B2 FP inh = blocks human PAF acetylhydrolase 1b catalytic subunit 2; AID 492953; P68402; recombinant PAFAH1B2, FP-rhodamine activity probe, fluorescence polarization; 340,000 tested, 1.2% active; inhibition, % at 3.39 µM;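 active = inhibition above the mean of all tested compounds plus 3 SD, cut at about 24% in these data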;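 also: 0% = enzyme with DMSO and 100% = wells lacking PAFAH1B2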
PAFAH1B3 inh = blocks human PAF acetylhydrolase 1B catalytic subunit 3. Q15102. recombinant PAFAH1B3, FP-rhodamine probe, fluorescence polarization. inhibition, % at 3.39 µM. 340,000 tested, 0.28% active. AID 492972;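 active = inhibition above the screen-wide average of all tested compounds plus 3 SD, cut at about 25% in these data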;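 also: 0% = enzyme with DMSO only and 100% = wells lacking PAFAH1B3 protein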
Target sequence (Q15102 whole entry, looked up): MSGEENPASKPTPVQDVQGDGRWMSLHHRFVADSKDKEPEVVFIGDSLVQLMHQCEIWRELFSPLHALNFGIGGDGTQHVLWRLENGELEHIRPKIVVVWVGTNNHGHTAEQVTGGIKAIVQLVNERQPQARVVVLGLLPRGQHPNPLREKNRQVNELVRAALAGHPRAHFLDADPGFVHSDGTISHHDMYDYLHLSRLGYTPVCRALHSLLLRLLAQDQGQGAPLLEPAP
* hit, by the source's call; . = no result shown.

SMILES | pPAFAH FP inh | PME-1 primary | PAFAH2 inh | Fam108B inh | PAFAH1B2 FP inh | PAFAH1B3 inh
CN(C)CCNC(=O)c1cccc(S(=O)(=O)Nc2ccc(F)cc2)c1 | 25.3* | -4.2 | -6.9 | -0.7 | -0.3 | 2.1
CCCCN(CCCNC(=O)C1CCN(S(=O)(=O)CC)CC1)c1ccccc1 | 28.4* | 4.0 | 5.3 | 3.6 | 2.7 | -1.9
COCCN(Cc1cc2cc(C)ccc2[nH]c1=O)S(=O)(=O)c1ccc(Cl)cc1 | 4.5 | 2.9 | 0.7 | 0.9 | 6.2 | 16.0
Cc1cc(C(=O)CSc2cccc[n+]2[O-])c(C)n1-c1ccc(OC(F)F)cc1 | 30.6* | -2.1 | 5.3 | -0.7 | 2.1 | 5.0
O=C(NCc1ccc2c(c1)OCO2)c1ccc2c(c1)OCO2 | 1.3 | 1.8 | 0.6 | 1.7 | 1.8 | -4.2
O=C(NNC(=O)c1ccc(-n2cncn2)c([N+](=O)[O-])c1)c1cccc(Cl)c1 | 2.0 | -6.3 | -2.2 | -0.1 | 3.5 | 4.0
CCOC(=O)CSc1ccc(C(=O)NCCCN2CCOCC2)cc1[N+](=O)[O-] | 11.0 | -7.9 | -3.2 | 0.0 | 2.6 | 4.7
Cc1ccc(S(=O)(=O)N(C)CC(=O)NNC(=O)CCC(=O)c2ccc(F)cc2)cc1 | 2.7 | . | 5.3 | . | 3.8 | 7.3
O=C(Nc1ccc2c(c1)nc1n2CCN(Cc2ccccc2)C1)NC1CCCCC1 | 7.6 | -5.6 | -4.9 | 4.9 | 2.9 | -4.7
N#C/C(=C\c1cccnc1)c1nc2c(s1)CCCC2 | 0.8 | 5.0 | 7.6 | 0.6 | -1.7 | 0.1
Cc1cc(C)c(C#N)c(SCCS(=O)(=O)c2ccc(Cl)cc2)n1 | 3.5 | 13.1 | 1.1 | 0.2 | 29.2* | -3.6
Cc1cc(Cl)ccc1OCC(=O)Nc1ccccc1NS(=O)(=O)c1cccs1 | 33.1* | 18.6 | -2.5 | -3.7 | 23.7 | 11.3
CCOc1ccc([C@@H]2CC=C(C(=O)O)[C@H](c3cccc(Cl)c3)N2S(=O)(=O)c2ccc(C)cc2)cc1 | 5.8 | -2.7 | 3.2 | 1.6 | 19.1 | 2.5
COc1ccc(NS(=O)(=O)c2cccc(C(=O)N3CCN(c4ccccc4O)CC3)c2)cc1 | 27.1* | 2.5 | 6.8 | 3.5 | 0.8 | 6.1
CCOc1cc(C2NN=C(c3ccc(C)cc3)S2)ccc1O (stereo not drawn) | 5.4 | 8.5 | -1.8 | 25.0* | 3.7 | -2.5
CN(/N=C\c1ccc(O)c(O)c1)c1nc(-c2ccccc2)cc(-c2ccccc2)n1 | 23.4 | 21.9 | -12.3 | 21.4* | 7.4 | -11.6
O=C1NC(=O)/C(=C\c2ccccc2Oc2ccc(F)c(F)c2)S1 | 8.2 | -9.8 | -4.4 | -8.3 | 25.8* | -11.3
Nc1ccc(Nc2nc3ccccc3[nH]2)cc1 | 9.6 | 39.8* | 15.2 | 16.8 | 6.3 | 25.0
CC1CCCC(NC(=O)c2ccc3c(c2)OCCO3)C1C (stereo not drawn) | 2.6 | 1.8 | 28.5 | . | 4.1 | 1.1
N#CCSc1ccccc1NC(=O)CN1C(=O)C2CC=CCC2C1=O (stereo not drawn) | . | . | -4.5 | . | -2.7 | 1.5
COc1cccc(CN2CCNC(=O)C2CC(=O)NCC2CCOCC2)c1 (stereo not drawn) | 4.7 | -8.5 | -5.7 | 2.2 | 0.7 | 11.2
Cc1[nH]c(N=Nc2ccccc2)nc1N=Nc1ccccc1 | 25.4* | 75.9* | -2.5 | 15.9 | 4.2 | 3.5
Cc1c(NC(=O)C(C)Oc2ccc(Br)cc2)c(=O)n(-c2ccccc2)n1C (stereo not drawn) | 3.9 | . | 0.9 | . | 3.5 | 3.9
O=C(NCc1ccccc1F)C1CCCN1S(=O)(=O)c1ccc(Cl)cc1 (stereo not drawn) | 1.4 | -2.2 | -0.6 | -2.3 | 10.5 | 16.9
COc1ccc(NC(=O)O/N=C/c2ccc(Br)cc2)cc1 | 10.5 | -8.3 | 9.5 | 0.1 | 46.2* | 7.5
SMILES | pPAFAH FP inh | PME-1 primary | PAFAH2 inh | Fam108B inh | PAFAH1B2 FP inh | PAFAH1B3 inh
CC(C)(C)c1[nH]nc2c1C(Cc1ccccc1)C(C#N)=C(N)O2 (stereo not drawn) | -1.3 | 2.8 | 1.1 | -3.6 | 39.6* | 4.3
O=C(O/N=C/c1ccc2c(c1)OCO2)c1ccccc1Cl | 37.4* | 2.9 | . | 5.5 | . | .
COc1cccc(S(=O)(=O)Nc2ccc(C(=O)N3CCCCCC3)cc2)c1 | 3.0 | 2.3 | 6.0 | -0.4 | 6.9 | 6.4
O=C(NCc1ccco1)c1cccc2c1C(=O)c1ccc(N3CCC(Cc4ccccc4)CC3)cc1S2(=O)=O | 33.1* | . | -12.6 | . | -21.7 | -15.0
O=C(N/N=C/c1ccc2c(c1)OCO2)C(=O)Nc1ccccc1Cl | . | . | -6.3 | . | -5.9 | 16.0
Cc1ccccc1C(=O)N1CCN(c2ccc(NC(=O)CSc3ccc(Cl)cc3)cc2)CC1 | 17.8 | 5.3 | -1.2 | 1.5 | 31.5* | 4.3
O=C(CCCCCN1C(=O)c2ccccc2C1=O)Nc1ccc(C(=O)O)cc1 | -4.4 | 3.7 | 1.7 | -1.9 | 1.5 | 6.0
Cc1ccc(S(=O)(=O)NCC2(c3ccccc3)CCOCC2)cc1 | -0.3 | -6.6 | 8.9 | -1.4 | 26.4* | 6.1
COc1ccc(CN(CC(=O)NCc2ccccc2)C(=O)CCC(=O)Nc2nccs2)cc1 | 0.6 | -3.2 | -5.1 | 1.0 | -1.1 | -2.1
O=C(NCc1ccco1)C1(c2ccccc2)CCCC1 | 6.0 | -0.6 | 4.8 | 5.8 | 14.3 | 12.3
O=c1[nH]cnc2c1c(-c1ccccc1)cn2-c1ccc(Br)cc1 | 27.3* | 3.9 | -0.7 | -1.1 | -2.7 | -0.5
CCCCCCn1c(=O)[nH]c2nc3cc(N)ccc3nc2c1=O | 11.5 | 30.1* | . | 6.9 | . | .
O=C(COC(=O)CCC1CCCC1)Nc1ccc(Cl)cc1F | 26.9* | -3.8 | 23.8 | 2.6 | 6.5 | 6.8
O=C(Nc1ccccc1Cl)c1ccc2nc(N3CCOCC3)sc2c1 | -6.0 | -3.4 | -1.8 | -1.8 | -0.6 | -3.1
O=C(COC(=O)c1ccc(Br)o1)Nc1cccc(S(=O)(=O)N2CCOCC2)c1 | 5.4 | . | 6.7 | . | 5.3 | 10.1
CCN(CC)CCNC(=O)C(=O)NCC1OCCN1S(=O)(=O)c1cccs1 (stereo not drawn) | 1.4 | 4.4 | -0.8 | 1.3 | -5.0 | -4.7
COc1ccc(C(=O)N2CCCCC2)cc1S(=O)(=O)Nc1ccccc1 | 33.4* | -6.1 | 1.7 | 2.5 | 0.9 | 9.3
CC(=O)c1sc(NC(=O)C2(F)C(F)(F)C(F)(F)C(F)(F)C(F)(F)C2(F)F)nc1C | 1.4 | -10.7 | 27.5 | 2.3 | 38.9* | 4.1
Oc1c(/C=N/Nc2cccc3cccnc23)ccc2ccccc12 | 29.9* | 14.6 | -17.5 | 5.5 | 3.3 | 2.6
C[C@H](NC(=O)c1nc[nH]c1C(=O)NCC(=O)OCc1ccccc1)c1ccccc1 | 11.8 | 5.6 | 0.9 | 0.5 | 34.0* | 2.1
CCOc1ncccc1C(=O)OCC(=O)Nc1ncc(C(F)(F)F)cc1Cl | 26.5* | -3.0 | 17.0 | 1.6 | -3.1 | 0.5
O=C1CCC/C(=N/Nc2ccc(Cl)cc2)C1 | 26.7* | 7.0 | -2.0 | 9.3 | 2.7 | 4.0
Oc1ccccc1C=NNC(=S)Nc1ccc(F)cc1 | . | . | 27.8 | . | 7.0 | 9.6
COc1cc(C)c(/C=C/C(C)=C/C=C/C(C)=C/C(=O)O)c(C)c1C | 29.0* | 0.6 | 17.4 | 2.2 | 1.1 | 3.3
O=C(CSc1ccc(Cl)cc1)Nc1ccc(N2CCN(C(=O)c3ccco3)CC2)cc1 | 20.2 | 1.7 | 10.5 | -3.6 | 25.9* | 1.5
Fc1cccc2sc(Nc3nc4cc5c(cc4s3)OCCO5)nc12 | 9.4 | 66.8* | -6.4 | 9.8 | 6.9 | 1.9
CC(C)(C)C(=O)COC(=O)C1=NN(c2ccccc2)C(=O)CC1 | -1.7 | -3.9 | -2.2 | -0.2 | 0.5 | -1.7

Screening results (PubChem BioAssay)
